# From the supplement of paper PMC3334620
# The full ranking holds about 33,000 sequences; the median of “E-score (-0.5 to 0.5)” is about -0.035, and the highest 2% start at about 0.35. The sample as a whole holds a higher share of the highest values than the screen did.
# Biological target: T1, Pdr3 (UniProt P33200)
# T1 sequence: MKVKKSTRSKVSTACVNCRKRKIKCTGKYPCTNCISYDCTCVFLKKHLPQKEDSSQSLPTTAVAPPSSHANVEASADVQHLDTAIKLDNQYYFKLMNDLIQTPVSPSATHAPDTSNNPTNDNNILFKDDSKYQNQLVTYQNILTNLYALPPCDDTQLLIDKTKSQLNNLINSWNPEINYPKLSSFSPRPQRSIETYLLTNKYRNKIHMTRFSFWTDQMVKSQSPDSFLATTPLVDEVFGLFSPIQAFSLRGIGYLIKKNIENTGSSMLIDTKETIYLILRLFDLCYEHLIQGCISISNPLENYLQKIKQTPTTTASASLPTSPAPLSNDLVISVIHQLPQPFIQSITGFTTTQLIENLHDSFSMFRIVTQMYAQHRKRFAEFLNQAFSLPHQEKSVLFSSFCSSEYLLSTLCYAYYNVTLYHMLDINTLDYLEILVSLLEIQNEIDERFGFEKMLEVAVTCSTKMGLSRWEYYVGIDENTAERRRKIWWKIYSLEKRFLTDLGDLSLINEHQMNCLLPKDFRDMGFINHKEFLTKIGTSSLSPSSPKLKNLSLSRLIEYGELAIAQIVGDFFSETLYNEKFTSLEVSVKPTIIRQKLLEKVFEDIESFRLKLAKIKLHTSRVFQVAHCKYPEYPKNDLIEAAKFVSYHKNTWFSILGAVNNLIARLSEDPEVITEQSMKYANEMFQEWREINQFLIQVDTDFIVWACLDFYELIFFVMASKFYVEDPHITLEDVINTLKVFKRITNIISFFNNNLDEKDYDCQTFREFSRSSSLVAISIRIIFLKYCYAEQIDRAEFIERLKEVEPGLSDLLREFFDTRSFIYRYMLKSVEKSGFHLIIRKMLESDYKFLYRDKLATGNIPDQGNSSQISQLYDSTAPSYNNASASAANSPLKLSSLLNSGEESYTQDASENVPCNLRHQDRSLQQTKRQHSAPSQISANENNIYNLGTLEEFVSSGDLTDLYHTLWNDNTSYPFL
# Experiment: PBM E-score (8-mer binding enrichment) (E-score (-0.5 to 0.5)); higher = stronger / more preferred TF binding
# Details: protein concentration: 200 nM; construct: GST-full length
# Description: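 Universal 'all 10-mer' protein binding microarrays (Agilent AMADID 015681) probed with GST-tagged S. cerevisiae TFs (full-length or DBD) made by in vitro transcription/translation (PURExpress), about 100-200 nM. Bound TF was detected with fluorescent anti-GST. Each ungapped 8-mer (which stands for itself and its reverse complement) is scored by the PBM enrichment score (E-score), a modified Wilcoxon-Mann-Whitney statistic from -0.5 to +0.5, computed with the Universal PBM Analysis Suite. Scale: above 0.35 generally sequence-specific binding.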
row,Sequence,PBM E-score
1,CGCCAGTA,0.00965
2,ACTCCGAA,0.238
3,TATCCTGA,-0.107
4,CCAGTTCC,0.318
5,CATCCGTA,0.282
6,ATCTCCGA,0.324
7,CGGGGAAA,0.246
8,AAGAGCAA,-0.123
9,ACACTAGT,-0.167
10,TCCGCAGA,0.258
11,GCTCGAAA,0.0413
12,ACTACCCT,-0.179
13,CGGGTTCC,0.414
14,CTTCCGTC,0.403
15,CAGATAGC,-0.0206
16,CCAACGGA,0.362
17,ACCGGACG,0.311
18,AATTTCCT,0.0149
19,ATTGTTCG,0.194
20,AAGTGTGT,-0.187
21,CGGATAAA,0.383
22,CTGGAATC,0.02

row,Sequence,PBM E-score
1,AGGATGCA,-0.117
2,ATCCGCCG,0.387
3,ATGCGCGA,0.0846
4,CGCCCGGC,0.293
5,CAAGGAAA,0.00732
6,CGGGCCCA,0.0442
7,AACGCAGG,-0.0195
8,GGCGGGGA,0.292
9,CGACCATA,0.0144
10,GCGCCCAC,-0.0118
11,GTACCGGA,0.318
12,CTTGACAC,-0.222
13,AACGGTAG,0.0653
14,CCACGGAA,0.484
15,ATGCCGGG,0.245
16,AGGCCGGC,0.291
17,ACTTTCCC,0.0862
18,CGTACCAC,-0.102
19,AATCCGTC,0.314
20,TAAACGAA,-0.0987
21,AGTTTCCG,0.452
22,CGCGGGAA,0.429

row,Sequence,PBM E-score
1,TCGCGGAA,0.404
2,CGGTACCA,0.0596
3,AGGCTAAA,-0.297
4,ATCCAAAA,-0.00928
5,ACCGGATC,0.34
6,GGCCAAGA,-0.176
7,AAGCAAAG,-0.213
8,ACCCCCGG,0.17
9,CGCACAAA,0.0204
10,ATGGAAAA,0.0967
11,ATACGGAA,0.439
12,AAAGTTCC,0.2
13,CTAAGATC,-0.0406
14,ACCCACAG,-0.278
15,TCGGCCGA,0.377
16,GGGGCGTA,-0.114
17,GTAACGGA,0.397
18,CCGGTGTA,0.153
19,ATCCTGGG,-0.104
20,GCGATTCC,0.34
21,ACTGAGAA,-0.121
22,CTCCGGAC,0.382

row,Sequence,PBM E-score
1,AAAACCAA,-0.0135
2,ACCAGTCG,-0.0214
3,CCGGTTCG,0.217
4,CCGCCGGA,0.415
5,AGGAAAAA,-0.157
6,GACGGAGC,0.213
7,ACCGGGAG,0.144
8,ATGTTCGC,-0.165
9,AGGGAAAC,-0.104
10,TCGGAACA,0.483
11,ACCAGAAA,-0.105
12,ACGGAAAC,0.452
13,CGCTTTGC,0.0905
14,GAACGCAA,0.133
15,GGCCCCCC,-0.0393
16,ACGGAATA,0.445
17,CCATGGAA,0.156
18,CCACCGGC,0.204
19,CTCCGTTC,0.367
20,ATCCGGAA,0.464
